Assay outcomes from PubChem.
DT40 TDP1 CPT: DT40-hTDP1 cell growth loss with CPT; AID 686979; Potency, µM (doses to about 46.2 µM), for inactives: at the highest dose activity change, negative = growth inhibition, hits mostly inhibitors; 12% of 420,000 active; chicken DT40 Tdp1-/-;hTDP1 cells + 20 nM CPT, ATP luminescence, 48 h; note: potency is the fitted concentration of half-maximal effect; % is set by controls: 0 for no effect and ±100 for the full control effect; nearly all actives have a fitted effect of over 55% in size
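Chicken DT40 Tdp1-/- cells stably complemented with human TDP1 were seeded at 400 cells/well in medium containing 20 nM camptothecin, exposed to pin-transferred compounds, and grown at 37 °C for at least 48 hr. Viability was read as ATP luminescence.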
DT40 TDP1 no CPT: qHTS for Inhibitors of human tyrosyl-DNA phosphodiesterase 1 (TDP1): qHTS in cells in absence of CPT; DT40 Tdp1-/- hTDP1 cells, no CPT, ATP luminescence, 48 h; Potency, µM (highest dose often 46.2 µM), for the others: at the highest dose activity change, negative = growth inhibition, most hits filed as inhibitors; 15% of 420,000 active; AID 686978, 2013; note: potency is the fitted concentration of half-maximal effect; % is set by controls: 0 for no effect and ±100 for the full control effect; nearly all actives have a fitted effect of over 55% in size
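DT40 Tdp1-/-;hTDP1 cells, no CPT (DMSO vehicle only), 400 cells/well; compounds pin-transferred; ≥48 hr, 37 °C; CellTiter-Glo 30 min RT dark, luminescence read.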
DRD3 antagonist: D3 dopamine receptor (human) antagonism; D3R cells, DiscoveRx beta-arrestin luminescence, antagonist mode; hits give low values; max response, negative = inhibition, %; 2.5% of 360,000 active; in the data active = max response below about -50%; inconclusive = no clear call, values can overlap the other calls; note: % is set by controls: 0 for no effect and ±100 for the full control effect
Target sequence (P35462 whole entry, looked up): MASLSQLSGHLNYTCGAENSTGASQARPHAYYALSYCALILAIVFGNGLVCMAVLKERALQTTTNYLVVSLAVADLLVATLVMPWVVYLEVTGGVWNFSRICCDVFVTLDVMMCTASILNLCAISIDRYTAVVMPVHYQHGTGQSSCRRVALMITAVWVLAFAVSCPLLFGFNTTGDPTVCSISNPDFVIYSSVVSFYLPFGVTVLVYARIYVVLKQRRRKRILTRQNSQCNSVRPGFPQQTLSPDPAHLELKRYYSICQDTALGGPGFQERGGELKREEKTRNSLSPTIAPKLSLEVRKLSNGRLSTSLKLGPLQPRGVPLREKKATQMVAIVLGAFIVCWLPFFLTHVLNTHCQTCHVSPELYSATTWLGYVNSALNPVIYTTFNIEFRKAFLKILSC
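Cells expressing the human receptor were seeded at 1500 cells/well, incubated overnight at 37 degrees C in 5% CO2, then exposed to library compounds with dopamine controls for 90 minutes at 37 degrees C before luminescent detection.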
D3 ag: D3 dopamine receptor (human) agonism; P35462; D3R DiscoveRx beta-arrestin cells, luminescence, 90 min; max activation, %; 0.58% of 410,000 active; AID 652048; in the data active = max activation above about 30%; note: 0% is about no effect
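Cells at 1500/well, incubated overnight, then treated with pinned compounds (dopamine as control) for 90 min at 37 degrees C. DiscoveRx reagent added for 30 - 60 minutes at room temperature; luminescence read.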
IL1B secr inh: inhibitors of inflammasome signaling (IL-1 beta secretion). THP-1 LPS/ATP IL-1B secretion, AlphaLISA, 16 h; hits give low values. activity change, % at 57.5 µM. 4.7% of 360,000 active. AID 743279; in the data active = activity change below about -50%; inconclusive = mostly about -30% to -49%; note: % is set by controls: 0 for no effect and ±100 for the full control effect
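Secreted IL-1B measured by AlphaLISA bead assay after 16 h compound exposure of THP-1 cells; compounds (final up to 57.5 uM) added 1 h before LPS (250 ng/mL) and ATP (1.25 mM) stimulation; lower signal means less secretion.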
ClpP mod: qHTS Assay for Activators of ClpP; 1.9% of 340,000 active; purified B. subtilis ClpP, FRET peptide cleavage, 20 min; Potency, µM (highest dose often 57.5 µM), inactives show at the top dose activity change, negative = active; ATP-dependent Clp protease proteolytic subunit (Bacillus subtilis (strain 168)), P80244; active = well fitted falling curve with a large enough effect; inconclusive = small, poorly fitted or top-dose-only effect; inactive = no such curve, though single readings can be large or run the other way; note: potency is the fitted concentration of half-maximal effect; the source files actives as falling curves though it sought activators and does not explain the sign; nearly all actives have a fitted effect of over 65% in size
Target sequence (P80244 whole entry, looked up): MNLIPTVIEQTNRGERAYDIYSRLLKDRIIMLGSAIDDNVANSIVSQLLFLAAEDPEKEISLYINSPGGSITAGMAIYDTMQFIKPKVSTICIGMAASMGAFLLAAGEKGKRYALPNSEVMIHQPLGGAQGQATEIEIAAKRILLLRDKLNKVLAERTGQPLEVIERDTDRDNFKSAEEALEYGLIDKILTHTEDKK
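FRET quenching reversal measured ClpP activation: 10 microg/mL B. subtilis ClpP at pH 8 with the FRET-FV decapeptide, read at 430 nm after 320 nm excitation. The 20-min minus 0-min signal was scaled between DMSO/no-enzyme wells and ADEP (5.8 microM final).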
* = called active by the depositor; u = inconclusive; x = no result given. Shown are actives, neighbours in structure and some others; about 21% of the full set was active somewhere. Unless noted, calls come from the whole dose curve; as a rule, active = well fitted inhibition curve with a large enough effect; inconclusive = small, poorly fitted or top-dose-only effect; inactive = flat fitted curve, though single readings scatter.

SMILES | DT40 TDP1 CPT | DT40 TDP1 no CPT | DRD3 antagonist | D3 ag | IL1B secr inh | ClpP mod
Cc1cccc(-c2nnc(C(C)Nc3cccc(C(=O)NC4CC4)c3)o2)c1 (stereo not drawn) | u | u | 17.0 | 1.3 | -5.4 | -10.4%
Cn1cc(CN2CCC(Oc3ccc(C(=O)N4CCCCC4)cc3)CC2)cn1 | 9.6% | -0.5% | -3.7 | -2.5 | 3.5 | -1.6%
O=C(Nc1ccccc1)c1nc[nH]c1C(=O)NCCN(CCNC(=O)c1[nH]cnc1C(=O)Nc1ccccc1)CCNC(=O)c1[nH]cnc1C(=O)Nc1ccccc1 | u | 23.1µM* | 2.4 | -19.4 | -25.8 | -17.3%
CCOC(=O)[C@]12CCC=C1N(CCC1=CCCCC1)C(=O)[C@H](CC(=O)NCCCOC)C2 | -21.5% | u | 54.9 | 0.4 | 0.0 | 0.4%
CCC(C(=O)NCCc1c[nH]c2ccc(C)cc12)c1ccccc1 (stereo not drawn) | -3.0% | u | -16.8 | 7.0 | -23.9 | x
Cc1ccc(Nc2c(-c3ccncc3)nc3ccc(C)cn23)cc1 | 16.4µM* | u | x | 15.2 | x | -6.5%
CCOc1ccc(N2CC(NS(=O)(=O)c3cccnc3)CC2=O)cc1 (stereo not drawn) | -5.7% | -2.4% | -6.1 | 12.7 | 9.8 | 0.3%
Cn1c(=O)c(C(=O)NNC(=O)c2ccccc2Br)c(O)c2ccccc21 | u | u | 0.2 | 2.7 | -6.6 | x
O=C(Nc1cccnc1)c1cc(-c2ccco2)on1 | 9.2µM* | u | u | -50.4 | -11.6 | -11.2%
Cc1ccc(N(C(=O)c2csnn2)C(C(=O)NC2CCCCC2)c2cccnc2)cc1C (stereo not drawn) | -7.8% | -9.2% | 0.8 | 4.8 | 8.6 | 0.8%
CS(=O)(=O)N1CCC2(CCN(c3ccccc3)CC2)CC1 | -13.6% | u | x | x | x | x
O=C(/C=C/c1ccccc1[N+](=O)[O-])NCCCN1CCCC1=O | -13.3% | 15.4% | -8.6 | 1.3 | -5.6 | -1.0%
O=C(Cn1ncn2c(cc3ccccc32)c1=O)NCCC1=CCCCC1 | -23.5% | u | -26.4 | -16.6 | -4.5 | 22.4µM*
O=C(c1ccc(OC2CCN(Cc3ccccc3C(F)(F)F)CC2)cc1)N1CCCCC1 | u | u | -22.8 | -10.6 | -84.7* | -1.1%
OCCN1CCN(C2Cc3cc(Cl)ccc3Sc3ccc(Cl)cc32)CC1 (stereo not drawn) (tested in a mixture with another compound) | 23.1µM* | u | -71.9* | 6.0 | -98.5* | -0.7%
COc1cccc(N2CC(C(=O)N3CCC4(CC3)CC(=O)c3ccccc3O4)CC2=O)c1 (stereo not drawn) | u | u | 6.2 | 3.1 | -0.8 | 28.2µM*
CC(C)CC(=O)Nc1nc2ccc(S(=O)(=O)N3CCOCC3)cc2s1 | 13µM* | 20.6µM* | 9.3 | -6.1 | 12.9 | -0.7%
CCC(C)Oc1ccccc1C1CC(=O)NC2=C1C(=O)CCC2 (stereo not drawn) | 25.9µM* | u | -26.5 | 0.4 | 60.9 | 1.1%
Cc1ccc(-n2nc3ccc(NC(=O)/C=C/c4ccco4)cc3n2)cc1 | 20.6µM* | u | 9.2 | 1.4 | 14.5 | 28.2µM*
CN(C)c1cccc(C(=O)Nc2ccc3nc4n(c(=O)c3c2)CCCCC4)c1 | u | u | -60.6* | -2.5 | 4.9 | -8.1%
COc1ccc(N(CC(=O)Nc2ccc3c(c2)OCCO3)S(=O)(=O)c2cccc(C)c2)cc1 | 25.9µM* | u | 19.6 | 2.0 | -9.3 | x
O=C(O)c1cc([N+](=O)[O-])ccc1Nc1ccccc1 | -0.9% | -3.0% | 1.5 | 6.6 | 18.6 | -1.0%
C=CCOc1ccc(/C=C/C(=O)OCC(=O)Nc2c(C)n(C)n(-c3ccccc3)c2=O)cc1 | -11.2% | -13.0% | 16.5 | 5.3 | 10.8 | x
CC(=O)Nc1cc(-c2ccc(N(C)C)cc2)cn2c(-c3ccc(F)c(Cl)c3)cnc12 | 18.4µM* | 14.6µM* | 8.8 | -4.3 | -17.0 | u
COc1cc(/C=C/C(C)=NNc2ccccc2)ccc1O | 3.66µM* | 4.11µM* | -23.0 | -1.7 | -93.5* | x
SMILES | DT40 TDP1 CPT | DT40 TDP1 no CPT | DRD3 antagonist | D3 ag | IL1B secr inh | ClpP mod
CC(C)n1cc(CN2CCC(Oc3ccc(C(=O)N4CCCCC4)cc3)CC2)cn1 | -1.1% | -4.8% | -14.9 | -34.5 | 0.0 | 22.4µM*
O=S(=O)(Nc1nc2ccccc2nc1N1CCN(CCO)CC1)c1cc(F)ccc1F | 23.1µM* | 20.8% | -25.3 | -1.7 | 12.9 | -8.3%
CC1CCN(C(=O)c2ncn(C)c2C(=O)N2CCC(C)CC2)CC1 | -7.8% | -4.9% | -51.1* | 12.6 | 21.7 | 0.0%
CC(=O)c1ccccc1NC(=O)COC(=O)C1=NN(c2ccccc2)C(=O)CC1 | 0.3% | -23.3% | -3.3 | 11.6 | 23.4 | x
Cc1cccc(C)c1NC(=O)C1c2ccccc2OCC(=O)N1CCc1c[nH]c2ccccc12 (stereo not drawn) | -3.3% | -27.5% | 32.6 | 2.6 | -10.8 | -2.6%
Cc1cc(O)c(C(C[N+](=O)[O-])c2ccc(Cl)cc2Cl)c(=O)o1 (stereo not drawn) | 18.4µM* | 16.4µM* | 8.2 | -3.7 | 1.3 | -1.6%
COc1ccc2[nH]c(=O)c(C(=O)O)cc2c1 | 0.1% | 0.7% | 9.1 | 1.7 | 9.8 | x
CC(=O)N1CCN(S(=O)(=O)c2c(C)n(C)c(=O)n(C)c2=O)CC1 | 21.9% | -3.5% | 6.9 | 4.7 | 12.1 | 1.2%
COc1ccc(-c2csc(NC(=O)CSc3nnnn3C)n2)c(OC)c1 | -10.7% | -13.3% | -11.3 | -4.2 | -9.8 | x
C/C(O)=c1/ccc2cccc3nc(C)nc1c23 | u | u | 12.4 | 7.4 | -52.7* | 0.3%
CCCCC(=O)Nc1cccc(C(=O)N/N=C/c2ccc(OC)cc2OC)c1 | -2.5% | -23.5% | 0.0 | -4.7 | -5.7 | -1.7%
COc1cc(/C=N/Nc2ccc(C(=O)O)cc2)ccc1O | 1.2% | 10.0% | 4.0 | 1.0 | 6.5 | -5.9%
CC1CC2(CCCCC2)Nc2c1ccc1ccccc21 (stereo not drawn) | u | 10.3µM* | 0.0 | -5.4 | 29.1 | 17.8µM*
